Source: PubChem (National Center for Advancing Translational Sciences (NCATS))
Hits are enriched below; roughly 2.8% of the tested compounds scored in any of these assays.
SNCA viab count: cell viability loss counter-screen. HEK-293-SNCA-luc viability, GF-AFC fluorescence, 24 h. Potency, µM (highest dose often 57.1 µM), most hits filed as cytotoxic. 0.12% of 150,000 active. AID 1671193; note: nearly all actives have a fitted effect of over 30% in size
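Cytotoxicity counterscreen: after 24 h compound treatment of genome-edited SNCA-luciferase HEK-293 cells, live-cell protease substrate GF-AFC read by fluorescence after 30 min; activity scaled between DMSO (0%) and medium-only (-100%), curves Hill-fitted.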
IP6K1 inh: blocks human inositol hexakisphosphate kinase 1 | Q92551 | IP6K1 kinase, ADP-Glo luminescence, 2 h; stronger effect = lower value | activity change, % (series mostly up to about 58 µM) | 0.81% of 140,000 active | AID 1645851; in the data active = activity change below about -25%
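ADP-Glo luminescence measures ADP made by human IP6K1 during a 2 h RT reaction with ATP/IP6 (mix at 1.3 mM/130 uM); top library doses 57.5 and 19.1 uM final.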
SNCA expr inhib: reduces expression of the alpha-synuclein gene. Potency, µM (titrated, usually from 57.2 µM), usual class: inhibitors. HEK-293 SNCA-luciferase knock-in, luminescence, 24 h. 0.17% of 140,000 active. AID 1671194; note: nearly all actives have a fitted effect of over 45% in size
KDM5B inhibitor: KDM5B demethylase inhibition | KDM5B demethylase, FDH-coupled NADH fluorescence (FDH is formaldehyde dehydrogenase) | Potency, µM (top dose mostly 57.7 µM), hits mostly inhibitors | AID 1347165 | 2.6% of 220,000 active | Q9UGL1; note: nearly all actives have a fitted effect of over 70% in size
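KDM5BΔAP (200 nM final) in 50 mM HEPES pH 7.5, 0.01% Tween-20 was preincubated 10 min at RT with compound over a concentration range. Substrate mix (H3K4me3 12.5 µM, α-KG 25 µM, Fe²⁺, ascorbate, NAD⁺, FDH) was added, and NADH fluorescence change over 30 min gave dose-response curves.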
A number is an active result; n = inactive; u = inconclusive; x = not tested or not shown; [ ] = dose if it differs, or a comment. Unless noted, calls come from the whole dose curve; as a rule, active = well fitted curve in the direction sought with a large enough effect; inconclusive = small, poorly fitted or top-dose-only effect, or another doubt; inactive = no such curve, though single readings can be large; an effect the other way counts as inactive or inconclusive.

SMILES	SNCA viab count	IP6K1 inh	SNCA expr inhib	KDM5B inhibitor
CCN(CC)c1ccc(C(=O)NCc2nnc3cc(-c4nc(C(C)C)no4)ccn23)cc1	n	n	n	u
COC[C@@H]1CN(c2cnccn2)C[C@H]1C(=O)Nc1ccc(OC)nc1	n	n	n	25µM
COC(=O)/C=C/c1ccc(OS(=O)(=O)c2ccc3c(c2)OCCCO3)c(OC)c1	x	x	x	n
COc1ccc(CCNC(=O)c2nc3cccnc3n(CC(C)C)c2=O)cc1	n	n	n	x
O=C(O)Cc1ccc(N2C(=O)C(=O)/C(=C(/O)c3ccccc3Cl)C2c2ccc(C(=O)O)cc2)cc1 (stereo not drawn)	x	x	x	n
CN(C)C[C@@H]1CN(c2ncccn2)C[C@H]1NC(=O)Cc1ccc(F)cc1	n	n	n	28.2µM
Cc1cnc(C)c(-c2cc(O)c3c(c2)CN(C(=O)c2ccncn2)CCO3)n1	n	n	n	25.1µM
CCC(=O)Nc1ccc(-c2c(-c3ccc(C)cc3)nn(-c3ccc(F)cc3)c2OC(C)=O)cc1	n	n	n	u
CCCn1cc2c3c(cccc31)CN(C(=O)COc1ccccc1)CC2	n	n	n	32µM
O=C(NCc1cccnc1)c1nc(-c2ccccc2)c2ccccn12	n	n	n	n
CC(C)(Oc1nn(CC2CCOCC2)c2ccccc12)C(=O)NCCc1ccccc1	n	n	n	35µM
Cc1cccc(/C=C/c2ccc3c([N+](=O)[O-])cccc3n2)c1	x	x	x	n
COc1ccc(NC(=O)c2cnc[nH]2)cc1	n	n	14µM	n
CN(C)Cc1ccc2c(c1)c(OC(C)(C)C(=O)NCCN1CCOCC1)nn2Cc1ccccc1	n	n	n	22µM
O=S(=O)(N[C@H]1CO[C@H]2[C@@H]1OC[C@@H]2n1nnnc1Oc1ccc(-n2cncn2)cc1)c1cccs1	n	n	n	18µM
O=C(NCC1CC1)c1cc(-c2cccc(C(F)(F)F)c2)c2cccn2n1	n	n	u	x
O=C1COc2ccc(N3CCCC3)nc2CN1Cc1ccccc1	n	n	n	35µM
Cc1cccc(C)c1-c1nc(C(=O)NCc2ccsc2)n2ccccc12	n	n	n	32µM
Cc1ccc(-c2nc(-c3nnn4c3COC(c3ccccc3Cl)C4)no2)cc1 (stereo not drawn)	n	n	n	u
COc1ccc(-c2cc(C(=O)O)cc(S(=O)(=O)N3CCN(C)CC3)c2)cc1	n	n	n	15.8µM
COC(=O)[C@@H]1Cc2c([nH]c3ccccc23)[C@H]2C[C@@H](NCCO)C[C@@H](c3ccc(F)cc3)N21	n	n	n	u
COc1cc2c(cc1OC)C(C[C@H]1CN(C(=O)c3ccc4c(c3)OCO4)CC[C@H]1CC(=O)O)=NCC2	n	n	n	31.6µM
Cc1ccc(C(=O)N[C@H]2C[C@@H](c3nc(-c4ccc5c(c4)OCO5)no3)N(C)C2)cc1	n	n	n	n
N#CCCN(C(=S)Nc1ccc(SC(F)F)cc1)c1ccccc1	x	x	x	n
COC(=O)C1=C(C)N=C2SC=C(CC(=O)N3CCCC3)N2C1c1cccc(OC)c1OC (stereo not drawn)	n	n	n	u
SMILES	SNCA viab count	IP6K1 inh	SNCA expr inhib	KDM5B inhibitor
COc1cccc(-c2ccc(C(=O)N3CCC(NC(=O)Nc4ccccc4F)CC3)cc2)c1	n[12.5 µM]	n	n	x
COCc1ccc2c(c1)c(OC(C)(C)C(=O)NC1CCOCC1)nn2Cc1cccnc1	n	n	n	n
Cc1nn2c(c1-c1ccccc1N1CCCC1)N(C(=O)COc1ccccc1)CCC2	u	n	u	20µM
COc1cccc(-c2nc(NCc3cccnc3)ncc2C(=O)O)c1	n	n	n	u
Cc1ccccc1N1CCN(C(=O)c2noc(-c3ccc[nH]c3=O)n2)CC1	n	n	n	28µM
C#CCNC(=O)c1nc(-c2cccc(C(F)(F)F)c2)c2ccccn12	n	n	n	n
Cc1oc(-c2ccc(OC(C)C)cc2)nc1Cn1ccn2nc3c(c2c1=O)CCCC3	n	n	n	28µM
O=C1CC2(CCN(C(=O)c3ccccn3)CC2)Oc2ccccc21	n	n	n	32µM
COc1ccccc1-c1nc(-c2nnn3c2COC(c2ccccc2Cl)C3)no1 (stereo not drawn)	n	n	n	28µM
COc1ccc(-c2ccc3c(n2)CN(Cc2csc(C)n2)C(=O)CO3)cc1F	n	n	n	35µM
CN(C)c1ccc(-c2ccnc(N[C@H]3CO[C@H]4[C@@H]3OC[C@H]4OC(=O)Nc3cccc(C#N)c3)n2)cc1	n	n	n	n
O=C(c1nccs1)c1cccnc1N1CCNCC(O)C1 (stereo not drawn)	n	n	n	10µM
Cn1c(=O)c2ccnn2c2ccc(C(=O)Nc3ccc(N4CCOCC4)cc3)cc21	n	n	n	n
COc1ncccc1-c1ccnc(-c2nnc(C)n2-c2ccccc2)c1	n	n	n	32µM
COc1cc2c(cc1OC)C(C[C@H]1CN(C(=O)N3CCOCC3)CC[C@H]1CC(=O)O)=NCC2	n	n	n	n
Fc1ccc(CNC(=S)Nc2ccc(Nc3ccccc3)cc2)cc1	x	x	x	n
C#CCNC(=O)c1nc(-c2ccc(F)cc2)c2ccccn12	n	n	n	n
CCOC(C)C(=O)NN (stereo not drawn)	x	x	x	n
COCCn1c2c([n+](Cc3cnccn3)c1C)C(=O)c1ccccc1C2=O	0.0764µM	x	0.0961µM	x
Cc1cccc(-n2nc(-c3c(C)nc4scc(CC(=O)N5CCCC5)n4c3=O)cc2C)c1	n	n	n	28µM
COc1ccc(CNC(=O)c2ccc3c(=O)n(-c4cc(OC)ccc4OC)cnc3c2)cc1	x	x	x	n
C=CCNc1nc(-c2ccc3c(c2)CC(C)N3S(C)(=O)=O)cs1 (stereo not drawn)	x	x	x	n
CCOc1nccn2c(-c3ccc(CN4CCNC(=O)C4)cc3)cnc12	n	n	n	35.5µM
Cc1cccn2c3c(c(=O)nc12)C(c1cccc(F)c1)CC(=O)N3 (stereo not drawn)	n	n	n	n
Cc1ccc2cccc(OCCNC(=O)C3NCCc4[nH]cnc43)c2n1 (stereo not drawn)	n	n	n	14.1µM
SMILES	SNCA viab count	IP6K1 inh	SNCA expr inhib	KDM5B inhibitor
COc1ccc(-c2nc(C3CC3)nc3c2CCN(CCC(C)C)CC3)cc1	n	n	u	79.4µM
Cn1c(=O)c2ccnn2c2ccc(C(=O)NCC3CCN(Cc4cccc(F)c4)CC3)cc21	n	n	n	28µM
O=C(NCc1ccco1)[C@@H]1Cc2nc[nH]c2CN1Cc1ccc(Cl)cc1	n	n	u	u
CC(C)c1cccc(C(C)C)c1NC(=O)N1CCc2c(c3cc(F)ccc3n2C)C1	n	n	n	25µM
CC(C)C(=O)N[C@H]1[C@H](O)[C@H](O)C[C@@H]1c1ccc(N2CCOCC2)nc1	n	n	n	40µM
COCCN1Cc2nc(-c3ccc(OC)c(F)c3)ccc2OCC1=O	n	n	n	40µM
CC(C)C[C@H](NC(=O)[C@H](Cc1ccccc1)NC(=O)c1cnccn1)B(O)O	u	n	0.0482µM	x
CC(C)c1ccc(CC(=O)N2CCCc3ncc(C(=O)Nc4ccccn4)cc32)cc1	u	n	n	n
C=CCNC(=O)NC(=O)CN1CCc2ccccc2C1	x	x	x	n
COc1cccc(CN2Cc3nc(Oc4ccccc4)ccc3OCC2=O)c1	n	n	n	n
